Reference: PubChem BioAssay (NCATS)
Results filed as inconclusive are left out. Active and inactive are the calls of the source. Unless noted, calls come from the whole dose curve; as a rule, active = well fitted cell-killing curve with a large enough effect; inconclusive = small, poorly fitted or top-dose-only effect; inactive = flat fitted curve, though single readings scatter.

What was measured:
[1] = Cell Viability - LYMP2-025 (AID 976);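 note: series mostly up to about 92 µM; plate controls were DMSO only for no effect and tetraoctylammonium bromide control for full effect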
Outline: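 Acute cytotoxicity is scored as a concentration-dependent fall in intracellular ATP, measured by luciferase luminescence, in human lymphoblastoid LYMP2-025 cells exposed to compound for 24 hours at 37 C. AC50 values come from standard Hill fits.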

[2] = Cell Viability - LYMP2-002 (AID 977);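 note: series mostly up to about 92 µM; compound exposure lasted 24 h at 37 °C; plate controls were DMSO only for no effect and 92 µM tetraoctylammonium bromide for full effect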
Outline: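 Human lymphoblastoid cells, 2500/well, complete medium; 5 h 37 C settle; compound 24 h 37 C; CellTiter-Glo, 30 min RT; luminescence. Decrease in ATP = cytotoxicity; AC50 via Hill equation.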

[3] = Cell Viability - LYMP2-006 (AID 978); note: series mostly up to about 92 µM; % is set by controls: 0 for no effect and ±100 for the full control effect; nearly all actives have a fitted effect of over 60% in size
Outline: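 Human lymphoblastoid cells (LYMP2-006), 2500/well in complete medium, were treated with compound for 24 hr at 37 C. Cellular ATP was read by CellTiter-Glo luminescence after 30 min, and AC50 values came from Hill-equation fits of concentration-response data.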

[4] = Cell Viability - LYMP2-007 (AID 979);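 note: cells exposed to compound for 24 h before reading; 0% = DMSO only and the negative end = 92 µM tetraoctylammonium bromide; nearly all actives have a fitted effect of over 60% in size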
Outline: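 Cells are seeded at 2500 per well and rested 5 hr. Compounds are then added over a concentration series for 24 hr at 37 C. CellTiter-Glo is added for 30 min at room temperature before luminescence reading.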

[5] = Cell Viability - LYMP2-008 (AID 980); note: % is set by controls: 0 for no effect and ±100 for the full control effect; nearly all actives have a fitted effect of over 60% in size
Outline: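 Cells seeded at 2500/well and rested 5 hr at 37 C; compounds added over a concentration range and incubated 24 hr at 37 C; CellTiter-Glo added, 30 min at room temperature; luminescence read and AC50 fitted with Hill model.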

[6] = Cell Viability - LYMP2-010 (AID 981); note: % is set by controls: 0 for no effect and ±100 for the full control effect; nearly all actives have a fitted effect of over 55% in size
Outline: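 Steps: seed 2500 LYMP2-010 cells per well; incubate 5 hr at 37 C; add compound; incubate 24 hr at 37 C; add CellTiter-Glo, wait 30 min at room temperature; read luminescence. Concentration-response fitted to Hill equation for AC50.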

[7] = Cell Viability - LYMP2-012 (AID 982);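 note: cellular ATP by luciferase luminescence where a drop means cytotoxicity; cells exposed to compound for one day before reading; 0% = DMSO only and full loss = 92 µM tetraoctylammonium bromide; nearly all actives have a fitted effect of over 55% in size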
[8] = Cell Viability - LYMP2-014 (AID 983);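 note: series mostly up to about 92 µM; plate controls were DMSO only for no effect and 92 µM tetraoctylammonium bromide for full effect; nearly all actives have a fitted effect of over 50% in size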
Outline: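 Cells are plated at 2500/well and left 5 hr at 37 C. Compounds are added across a concentration range and incubated 24 hr at 37 C in complete medium. CellTiter-Glo is added, and luminescence is read after 30 min at room temperature.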

[9] = Cell Viability - LYMP2-016 (AID 984); note: % is set by controls: 0 for no effect and ±100 for the full control effect; nearly all actives have a fitted effect of over 55% in size
Outline: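 Human lymphoblastoid LYMP2-016 cells, 2500 per well, treated with compounds for 24 h at 37 C. Viability read as intracellular ATP by CellTiter-Glo luminescence after 30 min at room temperature; AC50 from Hill fits of concentration-response.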

[10] = Cell Viability - LYMP2-018 (AID 985);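 note: compound exposure lasted 24 hr at 37 °C; plate controls were DMSO only for no effect and tetraoctylammonium bromide at 92 µM for full effect; nearly all actives have a fitted effect of over 50% in size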
Outline: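 Seed 2500 lymphoblastoid cells per well, incubate 5 hr at 37 C, add compound and incubate 24 hr at 37 C, add CellTiter-Glo, wait 30 min at room temperature, then read luminescence.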

[11] = Cell Viability - LYMP2-020 (AID 986);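 note: series mostly up to about 92 µM; plate controls were DMSO only for no effect and tetraoctylammonium bromide at 92 µM for full effect; nearly all actives have a fitted effect of over 55% in size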
Outline: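 Seed 2500 cells per well and incubate 5 hr at 37 C. Add compounds at a concentration series and incubate 24 hr at 37 C. Add CellTiter-Glo, wait 30 min at RT, read luminescence, and fit a Hill curve for AC50.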

[12] = Cell Viability - LYMP2-022 (AID 987)
Outline: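 Cells were seeded at 2500 per well, rested 5 hr at 37 C, and treated with titrated compounds for 24 hr at 37 C. Cellular ATP was then quantified by luciferase luminescence, and AC50 values were derived from Hill-modelled concentration-response curves.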

[13] = Cell Viability - LYMP2-024 (AID 988);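 note: plate controls were DMSO only for no effect and 92 µM tetraoctylammonium bromide for full effect; nearly all actives have a fitted effect of over 60% in size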
Outline: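 qHTS cytotoxicity, human lymphoblastoid line, complete medium; 24 h cpd treatment, 37 C; CellTiter-Glo ATP luminescence readout; tetraoctylammonium bromide positive control; AC50 via Hill fit.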

[14] = Cell Viability - LYMP2-026 (AID 989); note: % is set by controls: 0 for no effect and ±100 for the full control effect; nearly all actives have a fitted effect of over 50% in size
Outline: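 Cells are seeded at 2500 per well and held 5 hr at 37 C. Compounds are added in concentration series for 24 hr, then CellTiter-Glo reagent is applied and luminescence read.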

[15] = Cell Viability - LYMP1-002 - Assay at 24 hr (AID 993); note: % is set by controls: 0 for no effect and ±100 for the full control effect
Outline: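 Acute toxicity is measured as concentration-dependent loss of cellular ATP in a human lymphoblastoid line (Coriell LYMP1-002) after 24 h treatment in complete medium. ATP is quantified by luciferase luminescence and AC50 derived by Hill modelling.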

[16] = Cell Viability - LYMP1-002 - Assay at 40 hr (AID 994)
Outline: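 Cells are plated at 2500 per well and rested 5 hr at 37 C. Compounds are added and incubated 40 hr at 37 C. CellTiter-Glo reagent is added for 30 min at room temperature before luminescence is read.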

[17] = qHTS Assay for Identification of Small Molecule Inducers of Hypoxia Response (AID 2120; active = well fitted curve in the direction sought with a large enough effect in the signal ratio, with a control signal flat, not every such curve was filed as active; the % refers to the signal ratio; note: 0% is about no effect)
Outline: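 Cell-based qHTS for reporter induction: hypoxia response element controlled beta-lactamase in ME-180 cells. Compounds incubated 17 h at 37 degrees C; activity from blue/green (460/530 nm) ratio, inducers ranked by AC50.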

[18] = target: Estrogen receptor (Homo sapiens) (UniProt P03372); test: qHTS assay for small molecule antagonists of estrogen receptor alpha signaling (AID 588513; active = well fitted curve in the direction sought with a large enough effect in the signal ratio, with a control signal flat, not every such curve was filed as active; the % refers to the signal ratio; note: % is set by controls: 0 for no effect and ±100 for the full control effect)
Outline: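 ER-alpha-UAS-bla GripTite HEK 293 cells in 2% charcoal/dextran-treated FBS medium; compounds titrated (1:2, duplicate), then stimulated with 0.5 nM 17-beta-estradiol for 18 h at 37C. CCF4 beta-lactamase fluorescence; Hill-fit IC50 and efficacy.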

[19] = target: Estrogen receptor (Homo sapiens) (UniProt P03372); test: qHTS assay for small molecule agonists of estrogen receptor alpha signaling (AID 588514; calls by dose curve;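 note: 0% = vehicle only and 100% = reference agonist; nearly all actives have a fitted effect of over 70% in size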)
Outline: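 Efficacy is expressed against 20 nM 17-beta-estradiol (100%) and DMSO basal (0%); EC50 from Hill equation. Assay: beta-lactamase reporter in ER-alpha-UAS-bla HEK 293 cells, 18 h compound incubation, CCF4 detection.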

[20] = target: Androgen receptor (Homo sapiens) (UniProt P10275); test: qHTS assay for small molecule agonists of androgen receptor signaling (AID 588515; active = well fitted curve in the direction sought with a large enough effect in the signal ratio, with a control signal flat; the % refers to the signal ratio; note: % is set by controls: 0 for no effect and ±100 for the full control effect); details: AR-UAS-bla HEK293, beta-lactamase ratio, agonist 16 h; hits give high values
Outline: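 Stimulation of an AR-responsive β-lactamase reporter in GripTite HEK293 cells was measured after 16 h compound exposure at 37 °C, via CCF4 fluorescence after 2 h RT. EC50 from Hill fits, normalized to R1881 at 30 nM.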

Androgen receptor (Homo sapiens), sequence (P10275 whole entry, looked up): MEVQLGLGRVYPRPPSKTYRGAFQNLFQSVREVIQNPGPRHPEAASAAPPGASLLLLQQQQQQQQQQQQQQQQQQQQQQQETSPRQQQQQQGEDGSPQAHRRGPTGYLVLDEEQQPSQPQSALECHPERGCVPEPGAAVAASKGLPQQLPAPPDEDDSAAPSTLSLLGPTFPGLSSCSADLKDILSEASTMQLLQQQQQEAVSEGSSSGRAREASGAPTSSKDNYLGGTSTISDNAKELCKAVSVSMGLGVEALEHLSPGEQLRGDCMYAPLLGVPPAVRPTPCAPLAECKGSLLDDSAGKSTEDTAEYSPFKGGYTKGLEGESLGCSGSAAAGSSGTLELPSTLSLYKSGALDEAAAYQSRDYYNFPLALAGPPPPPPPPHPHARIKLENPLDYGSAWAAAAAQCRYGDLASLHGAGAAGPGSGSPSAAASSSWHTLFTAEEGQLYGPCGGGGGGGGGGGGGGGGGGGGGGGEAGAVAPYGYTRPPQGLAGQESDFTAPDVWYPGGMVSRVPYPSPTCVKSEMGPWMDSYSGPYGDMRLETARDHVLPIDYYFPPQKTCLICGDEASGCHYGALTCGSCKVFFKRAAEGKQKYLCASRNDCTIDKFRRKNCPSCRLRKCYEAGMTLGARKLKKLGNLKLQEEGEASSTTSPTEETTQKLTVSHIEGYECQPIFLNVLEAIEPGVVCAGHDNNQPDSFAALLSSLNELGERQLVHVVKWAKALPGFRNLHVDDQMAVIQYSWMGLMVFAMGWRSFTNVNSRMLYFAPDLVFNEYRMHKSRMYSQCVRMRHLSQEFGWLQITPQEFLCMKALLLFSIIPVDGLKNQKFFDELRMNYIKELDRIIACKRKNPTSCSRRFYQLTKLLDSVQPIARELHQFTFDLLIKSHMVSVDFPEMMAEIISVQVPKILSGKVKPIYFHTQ
Estrogen receptor (Homo sapiens), sequence (P03372 whole entry, looked up): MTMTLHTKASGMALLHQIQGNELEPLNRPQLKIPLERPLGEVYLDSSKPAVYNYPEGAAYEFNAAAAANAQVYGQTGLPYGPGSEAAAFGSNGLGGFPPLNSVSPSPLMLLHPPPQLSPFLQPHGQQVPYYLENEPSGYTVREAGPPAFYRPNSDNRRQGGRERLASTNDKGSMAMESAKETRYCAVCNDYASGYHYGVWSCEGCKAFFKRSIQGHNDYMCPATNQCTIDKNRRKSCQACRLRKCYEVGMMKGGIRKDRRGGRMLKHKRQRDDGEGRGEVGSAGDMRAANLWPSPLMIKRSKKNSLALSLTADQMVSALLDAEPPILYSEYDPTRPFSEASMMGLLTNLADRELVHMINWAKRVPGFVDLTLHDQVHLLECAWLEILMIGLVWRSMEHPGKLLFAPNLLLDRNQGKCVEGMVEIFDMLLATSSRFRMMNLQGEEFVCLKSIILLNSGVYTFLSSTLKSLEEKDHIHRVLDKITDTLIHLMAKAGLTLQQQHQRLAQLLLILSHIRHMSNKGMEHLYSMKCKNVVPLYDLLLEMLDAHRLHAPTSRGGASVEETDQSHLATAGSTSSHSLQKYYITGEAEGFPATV

CCOc1cc(OCC)c(C(C)=O)cc1OCC
inactive: Potency [1] | Potency [2] | Potency [3] | Potency [4] | Potency [5] | Potency [6] | Potency [7] | Potency [8] | Potency [9] | Potency [10] | Potency [11] | Potency [12] | Potency [13] | outcome [14] | Potency [15] | Potency [16] | outcome [17] | outcome [18] | Potency [19] | activation [20] -14.7%

FC(F)(F)c1cccc(Cl)c1
inactive: Potency [2] | Potency [3] | Potency [4] | Potency [5] | Potency [6] | Potency [7] | Potency [8] | Potency [9] | Potency [10] | Potency [11] | Potency [12] | Potency [13] | outcome [14] | Potency [16] | outcome [17] | outcome [18] | Potency [19] | activation [20] 4.73%

CNC(=O)N(c1ccccc1)c1ccccc1
inactive: Potency [2] | Potency [3] | Potency [4] | Potency [5] | Potency [6] | Potency [7] | Potency [8] | Potency [9] | Potency [10] | Potency [11] | Potency [12] | Potency [13] | outcome [14] | Potency [15] | Potency [16] | outcome [17] | outcome [18] | Potency [19] | activation [20] -11.4%

NC(=O)NC(N)=O
inactive: Potency [1] | Potency [2] | Potency [3] | Potency [4] | Potency [5] | Potency [6] | Potency [7] | Potency [8] | Potency [9] | Potency [10] | Potency [11] | Potency [12] | Potency [13] | outcome [14] | Potency [15] | Potency [16] | outcome [17] | outcome [18] | Potency [19]

Nc1cc(S(=O)(=O)O)ccc1O
inactive: Potency [1] | Potency [2] | Potency [3] | Potency [4] | Potency [5] | Potency [6] | Potency [7] | Potency [8] | Potency [9] | Potency [10] | Potency [11] | Potency [12] | Potency [13] | outcome [14] | Potency [15] | Potency [16] | outcome [17] | outcome [18] | Potency [19] | activation [20] 14.7%

CC=O
inactive: Potency [1] | Potency [2] | Potency [3] | Potency [4] | Potency [5] | Potency [6] | Potency [7] | Potency [8] | Potency [9] | Potency [10] | Potency [11] | Potency [12] | Potency [13] | outcome [14] | Potency [15] | Potency [16] | outcome [17] | outcome [18] | Potency [19]

CCN(Cc1ccccc1)c1ccccc1
inactive: Potency [1] | Potency [2] | Potency [3] | Potency [4] | Potency [5] | Potency [6] | Potency [7] | Potency [8] | Potency [9] | Potency [11] | Potency [12] | Potency [13] | outcome [14] | Potency [15] | Potency [16] | outcome [17] | outcome [18] | Potency [19] | activation [20] 11.1%

Nc1cccc([N+](=O)[O-])c1
inactive: Potency [1] | Potency [2] | Potency [3] | Potency [4] | Potency [5] | Potency [6] | Potency [7] | Potency [8] | Potency [9] | Potency [10] | Potency [11] | Potency [12] | Potency [13] | outcome [14] | Potency [15] | Potency [16] | outcome [17] | outcome [18] | Potency [19] | activation [20] -5.67%

CC(C)c1ccccc1
inactive: Potency [2] | Potency [3] | Potency [4] | Potency [5] | Potency [6] | Potency [7] | Potency [8] | Potency [9] | Potency [10] | Potency [11] | Potency [12] | Potency [13] | Potency [15] | Potency [16] | outcome [17] | outcome [18] | Potency [19] | activation [20] -0.119%

CCCC(Cl)CCCC(Cl)CCC(Cl)CCC(Cl)CCC(Cl)CCCC(Cl)CCC (configuration not stated)
inactive: Potency [1] | Potency [2] | Potency [3] | Potency [4] | Potency [5] | Potency [6] | Potency [8] | Potency [9] | Potency [10] | Potency [11] | Potency [12] | Potency [13] | outcome [14] | Potency [15] | Potency [16] | outcome [17] | outcome [18] | Potency [19] | activation [20] -5.75%

CC(C)(O)CCC(C)(C)O
inactive: Potency [2] | Potency [3] | Potency [4] | Potency [5] | Potency [6] | Potency [7] | Potency [8] | Potency [9] | Potency [10] | Potency [11] | Potency [12] | Potency [13] | outcome [14] | Potency [15] | Potency [16] | outcome [17] | outcome [18] | Potency [19] | activation [20] -1.56%

OC1CCCC1
inactive: Potency [1] | Potency [2] | Potency [3] | Potency [4] | Potency [5] | Potency [6] | Potency [7] | Potency [8] | Potency [9] | Potency [10] | Potency [11] | Potency [12] | Potency [13] | outcome [14] | Potency [15] | Potency [16] | outcome [17] | outcome [18] | Potency [19]

Cc1cccc(C(=O)O)c1
inactive: Potency [1] | Potency [2] | Potency [3] | Potency [4] | Potency [5] | Potency [6] | Potency [7] | Potency [8] | Potency [9] | Potency [10] | Potency [11] | Potency [12] | Potency [13] | outcome [14] | Potency [15] | Potency [16] | outcome [17] | outcome [18] | Potency [19] | activation [20] -5.05%

Cc1ccc(N(C)C)cc1
inactive: Potency [1] | Potency [3] | Potency [4] | Potency [5] | Potency [6] | Potency [7] | Potency [8] | Potency [9] | Potency [10] | Potency [11] | Potency [12] | Potency [13] | outcome [14] | Potency [15] | Potency [16] | outcome [17] | outcome [18] | Potency [19] | activation [20] 15.4%

C1COC1
inactive: Potency [1] | Potency [2] | Potency [3] | Potency [4] | Potency [5] | Potency [6] | Potency [7] | Potency [8] | Potency [9] | Potency [10] | Potency [11] | Potency [12] | Potency [13] | outcome [14] | Potency [16] | outcome [17] | outcome [18] | Potency [19] | activation [20] -10.3%
